# Results as given in PubChem BioAssay.
# Active and inactive are the calls of the source. Cut-off read from the data, not from the text of the source, unless noted: active = inhibition above about 80%; inactive = the rest.
# What was measured:
# [1] = LFS_MB_P medulloblastoma growth inhibition, cell-based, chromothripsis tumors, cisplatin or BGB combos (AID 1671449); details: LFS_MB_P medulloblastoma cells;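 note: cells exposed for 96 hours; 0% = vehicle DMSO and 100% = killing by high DMSO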
# [2] = HDN33 neuroblastoma growth inhibition, cell-based, chromothripsis tumors, cisplatin or BGB combos (AID 1671450); details: HDN33 neuroblastoma cells, stronger effect = higher value;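 note: cells exposed to compound for four days; 0% = vehicle DMSO and 100% = cell killing by high DMSO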
# [3] = ICB984 medulloblastoma cell growth inhibition, synergistic combos for chromothripsis tumors, cisplatin or BGB combos (AID 1671451; call rule not given here;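 note: cells exposed for 96 hours before readout; 0% = vehicle DMSO and 100% = killing by high DMSO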); details: ICB984 medulloblastoma cells, drug combinations, stronger effect = higher value
# [4] = LFS_MB_1R medulloblastoma cell growth inhibition, synergistic combos for chromothripsis tumors, cisplatin or BGB combos (AID 1671452); details: LFS_MB_1R medulloblastoma cells, stronger effect = higher value;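 note: cells exposed for 96 hours before readout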
# [5] = HTB85 osteosarcoma cell growth inhibition, synergistic combos for chromothripsis tumors, BGB or cisplatin IC20 combos (AID 1671453); details: HTB85 osteosarcoma cells, drug combinations, stronger effect = higher value;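 note: cells exposed for 96 hours before readout; 0% = vehicle DMSO and 100% = high DMSO killing control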
# [6] = CRL2098 osteosarcoma cell growth inhibition, synergistic combos for chromothripsis tumors, BGB or cisplatin IC20 combos (AID 1671454); details: CRL2098 osteosarcoma cells, drug combinations, stronger effect = higher value;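 note: cells exposed for 96 h before readout; 0% = vehicle DMSO and 100% = killing by high DMSO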
# [7] = HD-MB03 medulloblastoma cell growth inhibition, synergistic combos for chromothripsis tumors, BGB or cisplatin IC20 combos (AID 1671455; in the data active = inhibition above about 83%;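 note: 0% = vehicle DMSO and 100% = high DMSO as cytotoxic control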); details: HD-MB03 medulloblastoma cells, stronger effect = higher value
# [8] = UWB1.289 ovarian carcinoma cell growth inhibition, synergistic combos for chromothripsis tumors, BGB or cisplatin combos (AID 1671456); details: UWB1.289 ovarian carcinoma cells, stronger effect = higher value;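 note: cells exposed to compound for four days; 0% = vehicle DMSO and 100% = killing by high DMSO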
# [9] = LFS_MB_2R medulloblastoma cell growth inhibition, synergistic combos for chromothripsis tumors, cisplatin combos (AID 1671457); details: LFS_MB_2R medulloblastoma cells, stronger effect = higher value;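 note: cells exposed to compound for four days before readout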
# [10] = MDA-MB-436 breast carcinoma cell growth inhibition, synergistic combos for chromothripsis tumors, BGB or cisplatin combos (AID 1671458; call rule not given here;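 note: cells exposed for 96 hours; 0% = vehicle DMSO and 100% = killing by high DMSO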); details: MDA-MB-436 breast carcinoma growth inhibition, drug combinations, stronger effect = higher value
# [11] = UWB1.289_BRCA1 ovarian cancer growth, cell-based, BGB or cisplatin combinations (AID 1671459); details: UWB1.289 BRCA1 ovarian carcinoma, drug combinations, stronger effect = higher value
# [12] = human astrocyte viability loss, single and combined drugs, cytotoxicity control for chromothriptic childhood tumor combination screen, cell-based, BGB or cisplatin IC20 combos (AID 1671460); details: Human astrocytes, drug combinations, stronger effect = higher value;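 note: cells exposed to compounds for 96 hours before viability readout; 0% = vehicle and 100% = killing control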
# [13] = growth inhibition of BT084 medulloblastoma cells, cell-based, ICGC_MB145, cisplatin and BGB IC40 combos (AID 1671461); details: drug combinations, stronger effect = higher value;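 note: cells exposed to drugs for 96 hours; 0% = vehicle DMSO and 100% = high DMSO full killing control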
# [14] = growth inhibition of RCMB18 medulloblastoma cells, cell-based, cisplatin and BGB IC40 combos (AID 1671462); details: stronger effect = higher value;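 note: cells exposed to compound for four days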
# [15] = growth inhibition of CRL1545 osteosarcoma cells, cell-based, cisplatin and BGB IC20 combos (AID 1671464); details: stronger effect = higher value;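 note: cells exposed to compound for 96 hours before readout; 0% = vehicle DMSO and 100% = high DMSO killing control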
# [16] = measured here: combination with BGB IC40, at 0.05 µM
# [17] = measured here: with BGB IC20 combination, at 0.5 µM
# [18] = measured here: with cisplatin IC20 combination, at 0.5 µM
# [19] = measured here: combination with cisplatin, at 0.5 µM
# [20] = measured here: combination with cisplatin, at 5 µM
structure (smiles),measurement,setting,value
COc1cccc2c1C(=O)c1c(O)c3c(c(O)c1C2=O)CC(O)(C(C)=O)CC3OC1CC(N)C(O)C(C)O1 (stereo not drawn),inhibition,"[1]; at 0.5 µM, stronger effect = higher value",-31.5% (inactive)
same,inhibition,"[1]; measured here: combination with BGB IC20, at 0.005 µM",15.7%
same,inhibition,"[1]; measured here: combination with BGB IC40, at 0.005 µM",-20.1%
same,inhibition,[1]; [16],0.2%
same,inhibition,"[1]; measured here: combination with cisplatin, at 0.5 µM, stronger effect = higher value",-39.6%
same,inhibition,"[1]; measured here: combination with cisplatin, at 5 µM, stronger effect = higher value",121%
same,inhibition,"[2]; BGB combo, at 5 µM",99.8%
same,inhibition,[2]; at 0.5 µM,99.4% (active)
same,inhibition,"[2]; cisplatin combo, at 5 µM",99.9%
same,inhibition,[2]; [17],98.9%
same,inhibition,[2]; [18],99.7%
same,inhibition,"[2]; single agent, at 5 µM",99.9%
same,inhibition,"[3]; BGB IC20 combo, at 0.005 µM",97.7%
same,inhibition,"[3]; BGB IC40 combo, at 0.005 µM",98%
same,inhibition,"[3]; BGB IC40 combo, at 0.05 µM",102%
same,inhibition,[3]; at 0.5 µM,-13% (inactive)
same,inhibition,"[3]; cisplatin combo, at 0.05 µM",102%
same,inhibition,"[3]; cisplatin combo, at 0.5 µM",-18.7%
same,inhibition,"[3]; cisplatin combo, at 5 µM",7.68%
same,inhibition,"[3]; measured here: 5 uM single agent, at 5 µM",8.05%
same,inhibition,[4]; at 0.5 µM,101% (active)
same,inhibition,[4]; [16],85%
same,inhibition,[4]; [19],101%
same,inhibition,[4]; [20],104%
same,inhibition,[5]; at 0.5 µM,99.2% (active)
same,inhibition,"[5]; measured here: with BGB IC20, at 0.5 µM",98.8%
same,inhibition,"[5]; measured here: with BGB IC20, at 5 µM",99.9%
same,inhibition,"[5]; measured here: with cisplatin IC20, at 0.5 µM",99.3%
same,inhibition,"[5]; measured here: with cisplatin IC20, at 5 µM",100%
same,inhibition,"[5]; single agent, at 5 µM",99.9%
same,inhibition,[6]; at 0.5 µM,99.4% (active)
same,inhibition,"[6]; measured here: combination with BGB at IC20, at 0.5 µM",98.9%
same,inhibition,"[6]; measured here: combination with cisplatin at IC20, at 0.5 µM",99.6%
same,inhibition,[7]; at 0.5 µM,97.2% (active)
same,inhibition,"[7]; measured here: combo with BGB at IC20, at 0.5 µM",95.8%
same,inhibition,"[7]; measured here: combo with cisplatin at IC20, at 0.5 µM",97.5%
same,inhibition,[8]; at 0.5 µM,72.4% (inactive)
same,inhibition,"[8]; measured here: inhibition with BGB combination, at 0.05 µM",38.4%
same,inhibition,"[8]; measured here: inhibition with cisplatin combination, at 0.05 µM",35.7%
same,inhibition,[9]; at 0.5 µM,86.9% (active)
same,inhibition,[9]; [19],95.6%
same,inhibition,[9]; [20],112%
same,inhibition,[10]; at 0.5 µM,87.4% (active)
same,inhibition,"[10]; measured here: BGB combination, at 0.5 µM",85.1%
same,inhibition,"[10]; measured here: BGB combination, at 5 µM",89.2%
same,inhibition,"[10]; measured here: cisplatin combination, at 0.5 µM",91.5%
same,inhibition,"[10]; measured here: cisplatin combination, at 5 µM",95.1%
same,inhibition,"[11]; BGB combination, concentration series, at 5 µM",104%
same,inhibition,[11]; at 0.5 µM,80.6% (active)
same,inhibition,"[11]; cisplatin combination, concentration series, at 5 µM",98.3%
same,inhibition,[12]; at 0.5 µM,93.3% (active)
same,inhibition,"[12]; measured here: combo with BGB IC20, at 0.5 µM",88.3%
same,inhibition,"[12]; measured here: combo with cisplatin IC20, at 0.5 µM",93.9%
same,inhibition,[13]; at 0.5 µM,40.4% (inactive)
same,inhibition,"[13]; cisplatin combination, at 0.5 µM",18.1%
same,inhibition,"[13]; cisplatin combination, at 5 µM",88%
same,inhibition,"[13]; measured here: BGB IC40 combination 0.05 uM, at 0.05 µM",-6.7%
same,inhibition,"[13]; single agent, at 5 µM",88.2%
same,inhibition,[14]; at 0.5 µM,79% (inactive)
same,inhibition,"[14]; cisplatin combo, at 5 µM",90.7%
same,inhibition,"[14]; measured here: BGB IC40 combination, at 0.05 µM",13.9%
same,inhibition,[14]; [19],77.7%
same,inhibition,"[14]; single agent, at 5 µM",94.7%
same,inhibition,[15]; at 0.5 µM,99.5% (active)
same,inhibition,[15]; [17],99.1%
same,inhibition,[15]; [18],99.7%
same,inhibition,"[15]; single agent, at 0.05 µM",98.4%
same,inhibition,"[15]; single agent, at 5 µM",100%
